Assay outcomes from PubChem.
The list is not random: actives were taken first. Their share in the collection is about 12%.
Sm TGR inh – qHTS Assay for the Inhibitors of Schistosoma Mansoni Peroxiredoxins; AID 485364, 2010; purified TGR, DTNB reduction, TNB absorbance 405 nm; 360,000 tested, 3% active; Schistosoma mansoni thioredoxin glutathione reductase (TGR), Q962Y6; Potency, µM (doses to about 114 µM), for inactives: top-dose activity change, negative = inhibition, usual class: inhibitors; active = well fitted inhibition curve with a large enough effect; inconclusive = small, poorly fitted or top-dose-only effect; inactive = no such curve, though single readings can be large or run the other way; note: potency is the fitted concentration of half-maximal effect; % is set by controls: 0 for no effect and ±100 for the full control effect; nearly all actives have a fitted effect of over 60% in size
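TGR 20 nM + NADPH 100 uM (dispensed conc.), cpd preinc 15 min RT; start with NADPH (500 uM addition) then DTNB (15 mM addition). Kinetic TNB absorbance, 405 nm filter. Four-parameter Hill fit across titration.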
Cycloheximide cs – Cycloheximide Counterscreen for Small Molecule Inhibitors of Shiga Toxin. cell reporter, cycloheximide protein synthesis inhibition counterscreen. max response, %. 300,000 tested, 12% active. AID 2314, 2010; in the data active = max response mostly above about 13%, no sharp cut-off; inactive = mostly below about 14%; note: read at 38.3 µM for the half of the compounds with a filed dose; 0% is about no effect
FMDV inh – High Throughput Screening for Foot and Mouth Disease Virus Antivirals; FMDV antiviral cell-based qHTS; Potency, µM (top dose mostly 57.9 µM), inactives show top-dose activity change, negative = inhibition, most hits filed as inhibitors; 410,000 tested, 1.2% active; AID 1159524, 2015; calls by dose curve; tested in HEK293T cells; note: read-out not given here; potency is the fitted concentration of half-maximal effect; % is set by controls: 0 for no effect and ±100 for the full control effect; nearly all actives have a fitted effect of over 45% in size
Shiga toxin inh – A qHTS for Small Molecule Inhibitors of Shiga Toxin. 290,000 tested, 9.2% active. Vero cells, Shiga toxin protein synthesis inhibition reporter. AID 2315, 2010. inhibition, % at 38.7 µM; in the data active = inhibition mostly above about 28%, no sharp cut-off; inactive = mostly below about 43%; note: 0% is about no effect
An asterisk follows results filed as active; [ ] = dose if it differs, or a comment.

For O=C(NCc1ccc(F)cc1)c1noc2c1CCCC2 the results were Sm TGR inh 11.6%, Cycloheximide cs 20.5*, FMDV inh 44.0% and Shiga toxin inh 50.5.
`COCc1cccc(NC(=O)CCc2ccccc2)c1` gave Cycloheximide cs 18.3*, FMDV inh 22.5% and Shiga toxin inh 49.2*.
`Cc1cc(C)c(NC(=O)COCc2cc(-c3cccs3)on2)c(C)c1` gave Sm TGR inh -5.5% and FMDV inh 0.0%.
For O=C1CC(SC2=NCCS2)C(=O)N1c1ccc(Cl)cc1 (stereo not given) the results were Sm TGR inh 56.2µM*, Cycloheximide cs -2.6, FMDV inh 8.2% and Shiga toxin inh -5.6.
Screening COc1cc(Cl)ccc1OCc1cc(C(=O)NC(C)Cc2cccnc2)no1 (stereo not given) returned Sm TGR inh 0.0%, Cycloheximide cs 48.4*, FMDV inh -11.2% and Shiga toxin inh 53.2*.
`CC(=O)c1ccc(NC(=O)CN2CCCC2)cc1` gave Sm TGR inh -11.2%, Cycloheximide cs 27.1*, FMDV inh 11.0% and Shiga toxin inh 27.5*.
Screening N#Cc1cccc(NC(=O)CCNS(=O)(=O)c2ccc3c(c2)CCN3C(=O)C2CC2)c1 returned Sm TGR inh -13.0% and FMDV inh -22.9%.
`CC(C)NC(=O)CCn1c(=S)oc2ccccc21` gave Sm TGR inh -2.9%, Cycloheximide cs -3.7, FMDV inh -8.6% and Shiga toxin inh -9.8.
O=C(CSc1nccn1C1CCCC1)Nc1ccccc1 was read as Sm TGR inh 10.2% and FMDV inh 27.3%.
`CS(=O)(=O)c1ccc(C(=O)Nc2nc(-c3ccco3)c(-c3ccco3)s2)cc1` gave Sm TGR inh 3.55µM* and FMDV inh inconclusive.
For Cc1c(C(=O)Nc2ccc(F)c(F)c2)oc2ccc(S(=O)(=O)N3CCCCC3)cc12 the results were Sm TGR inh 7.4%, Cycloheximide cs 1.0, FMDV inh 14.1µM* and Shiga toxin inh 23.7.
`c1ccc(OCc2nc(-c3ccccc3)no2)cc1` gave Sm TGR inh -25.6%, Cycloheximide cs 58.1*, FMDV inh 60.6% and Shiga toxin inh 100.1*.
For CCN1CCCC1CNC(=O)CS(=O)(=O)Cc1nc(-c2ccccc2C)oc1C (stereo not given) the results were Sm TGR inh -31.0%, Cycloheximide cs -4.1, FMDV inh -17.5% and Shiga toxin inh 7.9.
For Cc1cc([N+](=O)[O-])ccc1NC(=O)/C=C/c1cccs1 the results were Sm TGR inh 0.6%, Cycloheximide cs 42.4*, FMDV inh 15.4% and Shiga toxin inh 59.3*.
Cc1ccc(NC(=O)CCC(=O)N2Cc3ccccc3Oc3ncccc32)c(C)c1 was read as Sm TGR inh 1.4% and FMDV inh -17.3%.
For O=C(CN1CCCC1)Nc1ccc(Br)cc1 the results were Sm TGR inh 2.6%, Cycloheximide cs 9.4, FMDV inh 17.2% and Shiga toxin inh 34.0.
For C/C(=N/NC(=O)CNS(=O)(=O)c1ccccc1)c1ccc(Br)cc1 the results were Sm TGR inh 5.7%, Cycloheximide cs 1.1, FMDV inh 46.8% and Shiga toxin inh -4.2.
For Cc1cc2oc(C(=O)Nc3sc4c(c3C(=O)NCc3ccccc3)CCCC4)cc(=O)c2cc1C the results were Sm TGR inh -3.4% and FMDV inh -3.0%.
Screening COc1ccc(/C=C/c2nnc(NC(=O)C(C)(C)C)s2)cc1 returned Sm TGR inh 8.8%, Cycloheximide cs 22.0*, FMDV inh 2.6% and Shiga toxin inh 26.2.
`O=C(NCC1Cc2cccc(-c3cccnc3)c2O1)c1ccc2cc[nH]c2c1` (stereo not given) gave FMDV inh 1.1%.
Screening Cc1cc(Br)ccc1NC(=O)COc1cc(=O)n(C)c2ccccc12 returned Sm TGR inh -6.8% and FMDV inh -3.2%.
`CN(C)C(=O)CCc1nc(-c2ccc(C(C)(C)C)cc2)no1` gave Sm TGR inh 11.2%, Cycloheximide cs 43.8*, FMDV inh 0.0% and Shiga toxin inh 123.3*.
Screening CCn1nc(C(=O)NC2=NCCS2)c2ccccc2c1=O returned Sm TGR inh 2.9%[11.4 µM], Cycloheximide cs -1.5, FMDV inh 13.9% and Shiga toxin inh -11.5.
For COc1ccc(CNc2oc(COc3ccccc3)nc2C#N)cc1 the results were Sm TGR inh -20.6%, Cycloheximide cs 20.3*, FMDV inh -12.5% and Shiga toxin inh 40.2*.
CCOC(=O)c1ccc2c(c1)[C@@H]1C=CC[C@@H]1[C@H](c1cccc(OC)c1OC)N2 was read as Sm TGR inh 0.1% and FMDV inh 0.4%.
For COc1ccc(C(C(C(=O)c2ccco2)N2CCOCC2)N2CCOCC2)cc1 (stereo not given) the results were Sm TGR inh 44.7µM*, Cycloheximide cs 22.8*, FMDV inh 26.6% and Shiga toxin inh 23.2*.
CC(=O)Nc1nc(-c2ccc3c(c2)OCO3)cs1 was read as Sm TGR inh 1.8%, Cycloheximide cs 53.3*, FMDV inh 18.5% and Shiga toxin inh 60.8*.
For O=[N+]([O-])c1cccnc1NCCc1ccccc1 the results were Sm TGR inh 12.7%, Cycloheximide cs 36.8*, FMDV inh 29.4% and Shiga toxin inh 67.3*.
Screening CC1Nc2ccc(Cl)cc2S(=O)(=O)N1 (stereo not given) returned Cycloheximide cs -3.3 and Shiga toxin inh -2.5.
`Cc1csc(NC(=O)CCN2C(=O)c3ccccc3S2(=O)=O)n1` gave Sm TGR inh -13.1%, Cycloheximide cs 16.5 and Shiga toxin inh 55.1*.
O=C(/C=C/c1ccc(Cl)c(Cl)c1)N1CCc2ccccc21 was read as Sm TGR inh -7.0%, Cycloheximide cs 24.1*, FMDV inh 43.0% and Shiga toxin inh active.
CC1(C)CC(=O)C/C(=N\NC(=S)NCc2ccccc2)C1 was read as Sm TGR inh 0.2%, Cycloheximide cs 8.6, FMDV inh 11.4% and Shiga toxin inh 35.8.
`c1ncc(-c2ccc3c(c2)OCO3)c(NCCc2cnc[nH]2)n1` gave FMDV inh -16.8%.
O=C(N/N=C/C(Br)=C/c1ccccc1)c1cccnc1 was read as Sm TGR inh -11.4%, Cycloheximide cs 37.8*, FMDV inh 18.4% and Shiga toxin inh 65.9*.
Cc1ccc(-c2noc(CCC(=O)Nc3cccc(C#N)c3)n2)cc1 was read as Sm TGR inh -4.9%, Cycloheximide cs 33.8*, FMDV inh -13.3% and Shiga toxin inh 33.7*.
`CCOC(=O)CN1C(=O)S/C(=C\c2ccc(-c3ccc(C(=O)O)c(Cl)c3)o2)C1=O` gave Sm TGR inh -28.1%, Cycloheximide cs 1.6, FMDV inh -5.9% and Shiga toxin inh -4.2.
Screening COc1cccc(NS(=O)(=O)c2ccc3c(c2)n(C)c(=O)n3C)c1 returned Sm TGR inh -7.2% and FMDV inh 0.0%.
